The text below walks through data of PubChem BioAssay (NCI).

Among the test systems are NCI-H23 lung; NCI-H226 lung; NCI-H322M lung; HOP-62 NSCLC; NCI-H460 lung; HOP-92 NSCLC; NCI-H522 lung; A549/ATCC NSCLC; 786-0 renal; DU-145 prostate; K-562 leukemia; MALME-3M melanoma; MDA-MB-231 breast; RXF 393 renal; SF-268 CNS; SF-539 CNS; UACC-257 melanoma; M14 melanoma; SF-295 CNS.
Holding throughout (assay): NCI-60 one-dose screen, 48 h (100 = growth as untreated, 0 = no growth, -100 = all killed)
Common to all, as to settings: 10 µM unless noted

Compounds without any hit were thinned out: in the full panel of roughly 83,000, 20% have a hit.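 Cells were grown in 96-well plates and exposed to the test compound at a single concentration for 48 hours; results are reported as percent growth, with values below 10 considered active.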 A number with no mark means an inactive call. Activity calls are given as the source filed them.

Take `NC(N)=N/N=C(/c1ccccc1)c1ccc(N)cc1`: the growth in the experiment with NCI-H23 lung is 101%; with NCI-H226 lung it was 89.6%; in the experiment with NCI-H322M lung, 91.2%; in the experiment on HOP-62 NSCLC, 100%; in the experiment with NCI-H460 lung it was 110%; in the experiment with HOP-92 NSCLC it was 92.8%. Further, the growth is 88.5% with NCI-H522 lung; 99.5% with A549/ATCC NSCLC; 105% in the experiment on 786-0 renal; 116% in the experiment on DU-145 prostate; 113% with K-562 leukemia; 122% in the experiment with MALME-3M melanoma. In addition, the growth was 103% with MDA-MB-231 breast; 108% in the experiment with RXF 393 renal; 115% in the experiment on SF-268 CNS; 103% in the experiment with SF-539 CNS; 92.7% in the experiment with UACC-257 melanoma; 104% with M14 melanoma.

For `CC1(C)N=C(N)N=C(N)N1c1cccc(CN)c1`, the growth in the experiment with NCI-H23 lung is 93.2%; with NCI-H226 lung, 92.7%; with NCI-H322M lung, 94.3%; in the experiment on HOP-62 NSCLC, 92.3%; in the experiment on NCI-H460 lung, 111%; with HOP-92 NSCLC, 80.5%. For the same compound, the growth was 80.7% in the experiment with NCI-H522 lung; 91% in the experiment with A549/ATCC NSCLC; 99.1% in the experiment with 786-0 renal; 109% in the experiment on DU-145 prostate; 116% in the experiment with K-562 leukemia; 98.8% with MDA-MB-231 breast. The growth with RXF 393 renal was 103%; in the experiment on SF-268 CNS, 101%; with SF-295 CNS, 94.7%; in the experiment with SF-539 CNS, 99.3%; with UACC-257 melanoma, 86.5%; with M14 melanoma, 96.7%.

Consider `C=CC(=O)N[C@@H](Cc1ccc(-c2cc(Cl)cc(Cl)c2)cc1)[C@@H](O)[C@H](O)C(=O)O`, for which the growth in the experiment with NCI-H23 lung is 99.9%; in the experiment on NCI-H226 lung, 84.9%; in the experiment with NCI-H322M lung, 105%; with HOP-62 NSCLC it was 79%; in the experiment with NCI-H460 lung it was 105%; with HOP-92 NSCLC, 93.9%. Also, the growth is 67.7% with NCI-H522 lung; 79% in the experiment on A549/ATCC NSCLC; 98.6% in the experiment on 786-0 renal; 109% in the experiment on DU-145 prostate; 101% in the experiment on K-562 leukemia; 96.6% with MALME-3M melanoma. Further, the growth in the experiment with MDA-MB-231 breast was 104%; in the experiment on SF-268 CNS it was 101%; with SF-295 CNS, 100%; in the experiment with SF-539 CNS, 94.9%; with M14 melanoma, 99.4%.

In the case of `COc1cc2oc3cc(C)oc(=O)c3c2cc1OC`, the growth in the experiment with NCI-H23 lung is 94.1%; in the experiment with NCI-H226 lung, 96.8%; with NCI-H322M lung, 103%; with HOP-62 NSCLC, 93.2%; in the experiment on NCI-H460 lung it was 105%; with HOP-92 NSCLC it was 92.9%. Moreover, the growth is 82.1% in the experiment on NCI-H522 lung; 87.7% in the experiment with A549/ATCC NSCLC; 83.4% in the experiment with 786-0 renal; 99.6% with DU-145 prostate; 128% with K-562 leukemia; 99.4% with MDA-MB-231 breast. Further, the growth in the experiment with RXF 393 renal was 104%; in the experiment on SF-268 CNS, 108%; in the experiment on SF-295 CNS, 89.7%; with SF-539 CNS, 94.8%; in the experiment on UACC-257 melanoma, 92.8%; with M14 melanoma it was 102%.

Take `CCCCCCCC/C=C\CCCCCCCC(=O)Oc1cccc2cccnc12`: the growth was 105% in the experiment with NCI-H23 lung; 97% with NCI-H226 lung; 97.6% in the experiment with NCI-H322M lung; 96.4% in the experiment with HOP-62 NSCLC; 96.1% in the experiment with NCI-H460 lung; 236% in the experiment with HOP-92 NSCLC. Also, the growth in the experiment on NCI-H522 lung was 71%; in the experiment on A549/ATCC NSCLC it was 101%; in the experiment on 786-0 renal it was 105%; in the experiment on DU-145 prostate it was 78.5%; with K-562 leukemia, 73.9%; with MALME-3M melanoma it was 117%. The growth with MDA-MB-231 breast is 106%; in the experiment on RXF 393 renal, 47.6%; in the experiment with SF-268 CNS it was 90.8%; with SF-539 CNS it was 102%; in the experiment on UACC-257 melanoma, 2.81% (active); in the experiment with M14 melanoma, 90.3%.

For the compound `CC(/C=N/NC(=O)c1cc(-c2ccco2)[nH]n1)=C\c1ccccc1`, the growth is 93% in the experiment on NCI-H23 lung; 88.5% in the experiment on NCI-H226 lung; 93.3% with NCI-H322M lung; 95.4% in the experiment on HOP-62 NSCLC; 127% in the experiment with NCI-H460 lung; 57.6% in the experiment on HOP-92 NSCLC. The growth in the experiment with NCI-H522 lung is 110%; with A549/ATCC NSCLC, 105%; in the experiment with 786-0 renal, -91.2% (active); in the experiment with DU-145 prostate, 101%; in the experiment on K-562 leukemia it was 86.6%; with MALME-3M melanoma, 91.3%. For the same compound, the growth is 102% in the experiment with MDA-MB-231 breast; 93.9% with SF-268 CNS; 69.9% with SF-295 CNS; 102% in the experiment with SF-539 CNS; 89.9% with UACC-257 melanoma; 95% in the experiment with M14 melanoma.

`O=C1CSC(c2ccccc2O)N1c1nnc(Cn2cnnc2)o1` (stereo not given): the growth was 77.3% in the experiment on NCI-H23 lung; 78.5% with NCI-H226 lung; 87.3% in the experiment with NCI-H322M lung; 78.7% in the experiment on HOP-62 NSCLC; 86.9% with NCI-H460 lung; 53.9% with HOP-92 NSCLC. For the same compound, the growth in the experiment with NCI-H522 lung was 98.1%; with A549/ATCC NSCLC it was 97.7%; in the experiment with 786-0 renal, 25.8%; in the experiment on DU-145 prostate, 105%; in the experiment on K-562 leukemia, 82.6%; with MALME-3M melanoma it was 96.2%. Further, the growth is 73.7% in the experiment on MDA-MB-231 breast; 82.9% in the experiment with SF-268 CNS; 94% with SF-295 CNS; 89.7% with SF-539 CNS; 96.4% with UACC-257 melanoma; 69% in the experiment with M14 melanoma.

Turning to `O=C1CSC(c2ccccc2Cl)N1c1nnc(Cn2cnnc2)o1` (stereo not given), the growth in the experiment on NCI-H23 lung was 51.7%; with NCI-H226 lung, 78.8%; with NCI-H322M lung, 87.1%; in the experiment on HOP-62 NSCLC, 37.3%; in the experiment on NCI-H460 lung it was 34.2%; with HOP-92 NSCLC, 43%. Further, the growth in the experiment with NCI-H522 lung was 101%; in the experiment on A549/ATCC NSCLC, 58%; with 786-0 renal it was 41.9%; in the experiment with DU-145 prostate it was 104%; in the experiment on K-562 leukemia, 8.59% (active); with MALME-3M melanoma, 28.9%. Moreover, the growth with MDA-MB-231 breast was 68.6%; in the experiment on SF-268 CNS, 94.7%; in the experiment on SF-295 CNS, -32.6% (active); in the experiment on SF-539 CNS it was 39.7%; with M14 melanoma, 20.4%.

Take `Clc1ccc(-c2nnc(-c3ccco3)o2)cc1`: the growth in the experiment with NCI-H23 lung is 91.9%; with NCI-H226 lung, 91.7%; with NCI-H322M lung, 93.6%; with HOP-62 NSCLC, 80.9%; with NCI-H460 lung it was 108%; in the experiment on HOP-92 NSCLC, 72.6%. For the same compound, the growth is 99.1% with NCI-H522 lung; 96.8% in the experiment on A549/ATCC NSCLC; 86.8% in the experiment on 786-0 renal; 99.5% in the experiment on DU-145 prostate; 93.3% in the experiment on K-562 leukemia; 113% with MALME-3M melanoma. The growth in the experiment with MDA-MB-231 breast is 99%; with SF-268 CNS, 101%; in the experiment with SF-295 CNS, 112%; in the experiment with SF-539 CNS it was 106%; with UACC-257 melanoma, 93.5%; with M14 melanoma, 101%.
